Measurements: PubChem BioAssay
Inconclusive results are not listed. The source made the active and inactive calls.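 How the source made its calls, unless noted: active means normalized viability below 100% at a tested concentration; inactive means the rest.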 Where a SMILES comes first, the peptide text is derived from it. The star is where a group is joined. Cbz = O=C(OCc1ccccc1)*

Columns and labels:
[1] = viability loss in pontine glioma line – cell-based, SU-DIPG-XVII, MIPE5.0, CellTiter-Glo, qHTS, dose response (AID 1347060; cut-off not given, nearly all actives have AC50 up to about 26 µM;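 on AC50: cells exposed to compound for 48 hours before viability readout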); settings: CellTiter-Glo ATP luminescence
[2] = viability loss in pontine glioma line – cell-based, SU-DIPG-XXV, MIPE5.0, CellTiter-Glo, qHTS, dose response (AID 1347065; cut-off not given, nearly all actives have AC50 up to about 26 µM;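 further: cells exposed to compound for 48 hours before ATP readout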); settings: CellTiter-Glo ATP luminescence
[3] = JHH-DIPG-1 glioma cell viability, MIPE5.0 library, CellTiter-Glo luminescence, qHTS (AID 1347067; cut-off not given, nearly all actives have AC50 up to about 26 µM;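 further: cells exposed to compound for 48 hours before readout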); settings: JHH-DIPG-1 glioma viability, CellTiter-Glo ATP luminescence
[4] = growth inhibition of DIPG cells – cell-based, MIPE5.0 library, qHTS (AID 1347068; cut-off not given, nearly all actives have IC50 up to about 30 µM;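 on IC50: cells exposed to compound for 48 hours before viability readout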); settings: SU-DIPG-XXV viability
[5] = viability loss with induced miR-34 in A549 – imaging, A549 dox-inducible miR-34, nuclei and caspase counts, primary screen (AID 1347080;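 active means compounds whose cell count with miR-34 switched on is under 0.7 times the count with it off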); settings: A549 miR-34 inducible, Hoechst nuclei count, 48 h
[6] = compounds altering HSF1 focus formation in cells – imaging, Selleck Cancer Library (AID 1347162; in the data active means plate-normalised HSF1 focus index below about 0.46); settings: human cells, HSF1 nuclear foci imaging, at 10 µM; SSMD: measured here: HSF1 foci SSMD mean; cell count: measured here: cell number; plate-normalised HSF1 focus index: stronger effect = lower value
[7] = MELAS cybrid and Rieske KO viability enhancers – cell-based, MELAS cybrids, Rieske KO mouse fibroblasts, CellTiter-Glo, primary screen (AID 1508586;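 active means mean z-score across replicates of 1.96 or higher in either the MELAS or the Rieske mutant cell line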;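 further: z relative to plate mean and SD of compound and empty wells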); settings: low glucose
[8] = drug combination growth inhibition, ovarian cancer – cell-based, oncology-focused library, rucaparib conditional, profiling panel (AID 1508598); settings: patient-derived ovarian cancer cells, CellTiter-Glo viability, 144 h, stronger effect = lower value
[9] = viability loss in pontine glioma line – cell-based, JHH-DIPG-1, MIPE4.0, CellTiter-Glo, qHTS, dose response (AID 1347062; cut-off not given, nearly all actives have AC50 up to about 27 µM;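 on AC50: cells exposed to compound for two days before readout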); settings: JHH-DIPG-1 viability, CellTiter-Glo ATP luminescence
[10] = viability loss in pontine glioma line – cell-based, SU-DIPG-IV, MIPE4.0, CellTiter-Glo, qHTS, dose response (AID 1347063; cut-off not given, nearly all actives have AC50 up to about 30 µM;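 further: compound exposure lasted 48 hours before the viability readout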); settings: CellTiter-Glo ATP luminescence
[11] = viability loss in pontine glioma line – cell-based, SU-DIPG-XIII, MIPE5.0, CellTiter-Glo, qHTS, dose response (AID 1347064; cut-off not given, nearly all actives have AC50 up to about 23 µM;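 on AC50: cells exposed to compound for 48 hours before the viability read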); settings: CellTiter-Glo ATP luminescence
[12] = growth inhibition of DIPG cells – cell-based, MIPE4.0 library, CellTiter-Glo luminescence, qHTS (AID 1347066; cut-off not given, nearly all actives have AC50 up to about 30 µM;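 further: cells exposed to compound for 48 hours before readout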); settings: SU-DIPG-VI viability, CellTiter-Glo ATP luminescence
[13] = stronger effect = lower value, cell number ratio, induced over uninduced
[14] = measured here: relative caspase fold change +Dox/-Dox
[15] = measured here: total cells with miR-34 induction, stronger effect = lower value
[16] = measured here: total cells without miR-34 induction
[17] = MELAS cybrid survival, CellTiter-Glo 48 h, stronger effect = higher value
[18] = Rieske KO mouse fibroblast survival, CellTiter-Glo 72 h
[19] = at 0.000305 µM, OCI-C5x cells, with rucaparib 10 µM, 100% = cells with rucaparib alone
[20] = at 0.000305 µM, OCI-C5x cells, without rucaparib
[21] = at 0.000305 µM, OCI-P5x cells, with rucaparib 20 µM, 100% = cells with rucaparib alone
[22] = at 0.000305 µM, OCI-P5x cells, without rucaparib
[23] = at 0.00122 µM, OCI-C5x cells, with rucaparib 10 µM, 100% = cells with rucaparib alone
[24] = at 0.00122 µM, OCI-C5x cells, without rucaparib
[25] = at 0.00122 µM, OCI-P5x cells, with rucaparib 20 µM, 100% = cells with rucaparib alone
[26] = at 0.00122 µM, OCI-P5x cells, without rucaparib
[27] = at 0.00488 µM, OCI-C5x cells, with rucaparib 10 µM, 100% = cells with rucaparib alone
[28] = at 0.00488 µM, OCI-C5x cells, without rucaparib
[29] = at 0.00488 µM, OCI-P5x cells, with rucaparib 20 µM, 100% = cells with rucaparib alone
[30] = at 0.00488 µM, OCI-P5x cells, without rucaparib
[31] = at 0.0195 µM, OCI-C5x cells, with rucaparib 10 µM, 100% = cells with rucaparib alone
[32] = at 0.0195 µM, OCI-C5x cells, without rucaparib
[33] = at 0.0195 µM, OCI-P5x cells, with rucaparib 20 µM, 100% = cells with rucaparib alone
[34] = at 0.0195 µM, OCI-P5x cells, without rucaparib
[35] = at 0.0781 µM, OCI-C5x cells, with rucaparib 10 µM, 100% = cells with rucaparib alone
[36] = at 0.0781 µM, OCI-C5x cells, without rucaparib
[37] = at 0.0781 µM, OCI-P5x cells, with rucaparib 20 µM, 100% = cells with rucaparib alone
[38] = at 0.0781 µM, OCI-P5x cells, without rucaparib
[39] = at 0.313 µM, OCI-C5x cells, with rucaparib 10 µM, 100% = cells with rucaparib alone
[40] = at 0.313 µM, OCI-C5x cells, without rucaparib
[41] = at 0.313 µM, OCI-P5x cells, with rucaparib 20 µM, 100% = cells with rucaparib alone
[42] = at 0.313 µM, OCI-P5x cells, without rucaparib
[43] = at 1.25 µM, OCI-C5x cells, with rucaparib 10 µM, 100% = cells with rucaparib alone
[44] = at 1.25 µM, OCI-C5x cells, without rucaparib
[45] = at 1.25 µM, OCI-P5x cells, with rucaparib 20 µM, 100% = cells with rucaparib alone
[46] = at 1.25 µM, OCI-P5x cells, without rucaparib
[47] = at 5 µM, OCI-C5x cells, with rucaparib 10 µM, 100% = cells with rucaparib alone
[48] = at 5 µM, OCI-C5x cells, without rucaparib
[49] = at 5 µM, OCI-P5x cells, with rucaparib 20 µM, 100% = cells with rucaparib alone
[50] = at 5 µM, OCI-P5x cells, without rucaparib

CN1CCN(CCOc2cc(OC3CCOCC3)c3c(Nc4c(Cl)ccc5c4OCO5)ncnc3c2)CC1
inactive: outcome [1] | outcome [2] | outcome [3] | outcome [4] | fold change [5, 13] 0.876 | plate-normalised HSF1 focus index [6] 0.94 | z-score [7, 17] 0.931 | viability [8, 22] 104% | viability [8, 23] 107% | viability [8, 25] 102% | viability [8, 29] 102% | viability [8, 31] 107% | viability [8, 35] 105% | viability [8, 39] 104%
-0.947: SSMD [6]
-0.384: z-score [7, 18]
1: fold change [5, 14]
active: viability [8, 19] 98.7% | viability [8, 20] 98.5% | viability [8, 21] 98.8% | viability [8, 24] 98.2% | viability [8, 26] 90.6% | viability [8, 27] 97.5% | viability [8, 28] 94.4% | viability [8, 30] 91.3% | viability [8, 32] 94.6% | viability [8, 33] 96.6% | viability [8, 34] 89% | viability [8, 36] 94.2% | viability [8, 37] 82.4% | viability [8, 38] 83% | viability [8, 40] 95.8% | viability [8, 41] 69% | viability [8, 42] 72.2% | viability [8, 43] 91.7% | viability [8, 44] 87.9% | viability [8, 45] 58.9% | viability [8, 46] 64.4% | viability [8, 47] 32.8% | viability [8, 48] 53.2% | viability [8, 49] 5.51% | viability [8, 50] 52.2%
7430: cell count [6]
1330: cell count [5, 16]
1170: cell count [5, 15]

C/C(=N\NC(=S)N1CCC1)c1ccccn1
active: AC50 [1] 9.34 nM | AC50 [9] 1480 nM | AC50 [10] 10.5 nM | AC50 [11] 23.5 nM | AC50 [2] 13.2 nM | AC50 [12] 9350 nM

O=C(Cc1ccc(-c2ccc(OCCN3CCOCC3)cc2)cn1)NCc1ccccc1
1260: cell count [5, 16]
active: AC50 [1] 118 nM | AC50 [9] 59 nM | AC50 [10] 11.8 nM | AC50 [11] 661 nM | AC50 [2] 118 nM | AC50 [12] 1050 nM | AC50 [3] 132 nM | IC50 [4] 525 nM | viability [8, 30] 96.7% | viability [8, 32] 58.9% | viability [8, 33] 85.3% | viability [8, 34] 29.6% | viability [8, 35] 62.9% | viability [8, 36] 50.7% | viability [8, 37] 69.5% | viability [8, 38] 23.9% | viability [8, 39] 40.7% | viability [8, 40] 33.9% | viability [8, 41] 58.7% | viability [8, 42] 18.5% | viability [8, 43] 46.4% | viability [8, 44] 34.1% | viability [8, 45] 58.9% | viability [8, 46] 17.4% | viability [8, 47] 50.3% | viability [8, 48] 32.6% | viability [8, 49] 49.4% | viability [8, 50] 15.3%
0.488: fold change [5, 14]
inactive: fold change [5, 13] 1.21 | plate-normalised HSF1 focus index [6] 1.14 | z-score [7, 17] 1.14 | viability [8, 19] 106% | viability [8, 20] 114% | viability [8, 21] 109% | viability [8, 22] 106% | viability [8, 23] 111% | viability [8, 24] 124% | viability [8, 25] 108% | viability [8, 26] 108% | viability [8, 27] 112% | viability [8, 28] 109% | viability [8, 29] 105% | viability [8, 31] 101%
-0.489: z-score [7, 18]
6240: cell count [6]
1530: cell count [5, 15]
2.71: SSMD [6]

O=C(O)CCCCCC(=O)NN=C1CCCC1
inactive: outcome [1] | outcome [9] | outcome [10] | outcome [11] | outcome [2] | outcome [12] | outcome [3] | outcome [4]

CC(C)C[C@@H](C=O)NC(=O)[C@H](CC(C)C)NC(=O)[C@H](CC(C)C)NC(=O)OCc1ccccc1 (Cbz-Leu-Leu-Leu-aldehyde)
active: AC50 [1] 468 nM | AC50 [9] 166 nM | AC50 [10] 148 nM | AC50 [11] 59 nM | AC50 [2] 148 nM | AC50 [12] 296 nM | AC50 [3] 468 nM | IC50 [4] 263 nM
595: cell count [5, 16]
6800: cell count [6]
638: cell count [5, 15]
1.23: fold change [5, 14]
7.09: SSMD [6]
inactive: fold change [5, 13] 1.07 | plate-normalised HSF1 focus index [6] 1.43

CNC(=O)c1ccc(N2C(=S)N(c3cnc(C#N)c(C(F)(F)F)c3)C(=O)C23CCC3)cc1F
10200: cell count [5, 16]
0.701: fold change [5, 14]
active: AC50 [9] 935 nM | AC50 [10] 1320 nM | AC50 [12] 18700 nM
0.855: z-score [7, 18]
inactive: outcome [1] | outcome [11] | outcome [2] | outcome [3] | outcome [4] | fold change [5, 13] 0.909 | z-score [7, 17] -0.228
9240: cell count [5, 15]

Cc1cc(CN2CCN(c3c(Br)cnc4nc(-c5ccc(N6CCN(C)CC6)cc5)[nH]c34)CC2)no1
inactive: fold change [5, 13] 1.05 | z-score [7, 17] -0.545
3250: cell count [5, 16]
-0.677: z-score [7, 18]
active: AC50 [1] 1660 nM | AC50 [9] 7430 nM | AC50 [10] 5260 nM | AC50 [11] 3320 nM | AC50 [2] 1050 nM | AC50 [12] 14800 nM | AC50 [3] 2630 nM | IC50 [4] 8330 nM
0.921: fold change [5, 14]
3400: cell count [5, 15]

CC[C@H](C)n1cc(C)c2c(C(=O)NCc3c(C)cc(C)[nH]c3=O)cc(-c3ccc(N4CCNCC4)nc3)cc21
active: AC50 [12] 23500 nM | IC50 [4] 20900 nM
inactive: outcome [1]

Cc1cc(SCc2sc(-c3ccc(C(F)(F)F)cc3)nc2C)ccc1OCC(=O)O
inactive: outcome [1] | outcome [9] | outcome [10] | outcome [11] | outcome [2] | outcome [12] | outcome [3] | outcome [4]
